Reference: the supplement of paper PMC11732987, “Enantioselective OTUD7B fragment discovery through chemoproteomics screening and high-throughput optimisation” (Communications Chemistry, 2025)

Tests used:
Assay in all cases: log2 ratio of Biotin-Ahx-Ub-VS probe labelling (fragment/DMSO); higher = less target engagement (more negative = stronger competition), active = hit call of the paper (q ≤ 0.05, log2 ratio ≤ -1)
Settings in all cases: compound concentration: 200 uM; treatment time: 3 h
USP42 = molecular target: T1, USP42 (UniProt Q9H9J4)
T1 sequence (whole entry): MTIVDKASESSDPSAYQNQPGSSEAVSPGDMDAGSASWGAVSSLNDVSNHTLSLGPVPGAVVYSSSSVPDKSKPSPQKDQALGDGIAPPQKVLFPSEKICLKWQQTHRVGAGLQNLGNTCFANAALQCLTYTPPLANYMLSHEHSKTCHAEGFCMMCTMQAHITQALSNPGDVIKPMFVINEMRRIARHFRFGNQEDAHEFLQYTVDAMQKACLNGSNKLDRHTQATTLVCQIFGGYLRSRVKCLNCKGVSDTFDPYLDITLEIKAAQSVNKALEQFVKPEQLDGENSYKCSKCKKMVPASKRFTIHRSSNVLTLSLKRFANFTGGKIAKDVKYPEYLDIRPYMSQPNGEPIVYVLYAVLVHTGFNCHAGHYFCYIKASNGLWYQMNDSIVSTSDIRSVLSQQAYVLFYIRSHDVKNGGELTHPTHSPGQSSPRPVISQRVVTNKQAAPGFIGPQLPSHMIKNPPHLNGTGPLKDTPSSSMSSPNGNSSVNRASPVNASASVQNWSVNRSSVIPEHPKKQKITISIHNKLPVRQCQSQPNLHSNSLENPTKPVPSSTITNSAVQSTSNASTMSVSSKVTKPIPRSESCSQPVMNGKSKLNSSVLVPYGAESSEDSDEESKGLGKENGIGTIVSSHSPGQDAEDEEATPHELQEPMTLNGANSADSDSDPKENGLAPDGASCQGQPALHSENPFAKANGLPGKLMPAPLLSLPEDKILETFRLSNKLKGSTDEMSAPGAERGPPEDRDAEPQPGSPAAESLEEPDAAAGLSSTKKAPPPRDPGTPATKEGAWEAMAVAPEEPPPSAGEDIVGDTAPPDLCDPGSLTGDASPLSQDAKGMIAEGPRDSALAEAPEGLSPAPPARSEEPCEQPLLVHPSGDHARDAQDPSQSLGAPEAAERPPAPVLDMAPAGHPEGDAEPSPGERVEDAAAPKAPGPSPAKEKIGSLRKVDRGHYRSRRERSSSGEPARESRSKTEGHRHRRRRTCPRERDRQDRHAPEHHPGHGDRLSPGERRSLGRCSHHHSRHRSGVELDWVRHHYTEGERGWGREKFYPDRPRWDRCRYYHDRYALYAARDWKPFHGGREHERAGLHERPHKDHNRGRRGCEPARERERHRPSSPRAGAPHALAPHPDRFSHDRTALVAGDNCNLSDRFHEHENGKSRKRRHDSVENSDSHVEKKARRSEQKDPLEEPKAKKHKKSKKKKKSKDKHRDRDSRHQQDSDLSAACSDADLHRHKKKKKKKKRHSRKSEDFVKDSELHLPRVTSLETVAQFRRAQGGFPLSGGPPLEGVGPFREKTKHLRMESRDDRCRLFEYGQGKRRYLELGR
Summary of the method: (§1)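 HEK293T lysate (495 µg per sample, in Tris/CHAPS/IGEPAL buffer with protease inhibitors) was exposed in triplicate for 3 h to fragment at 200 µM or to vehicle, then to Biotin-Ahx-Ub-VS at 0.5 µM final for 1 h. Labelled DUBs were enriched on NeutrAvidin, digested with LysC and trypsin, and analysed by diaPASEF LC-MS/MS. Spectronaut label-free quantities were normalised to the global median, and values are average log2 ratios of fragment over vehicle from an unpaired t-test. Only proteins with ≥2 unique peptides were used.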

USP46 = USP46 (UniProt P62068)
Summary of the method: as §1

USP47 = molecular target: T2, USP47 (UniProt Q96K76)
T2 sequence (whole entry): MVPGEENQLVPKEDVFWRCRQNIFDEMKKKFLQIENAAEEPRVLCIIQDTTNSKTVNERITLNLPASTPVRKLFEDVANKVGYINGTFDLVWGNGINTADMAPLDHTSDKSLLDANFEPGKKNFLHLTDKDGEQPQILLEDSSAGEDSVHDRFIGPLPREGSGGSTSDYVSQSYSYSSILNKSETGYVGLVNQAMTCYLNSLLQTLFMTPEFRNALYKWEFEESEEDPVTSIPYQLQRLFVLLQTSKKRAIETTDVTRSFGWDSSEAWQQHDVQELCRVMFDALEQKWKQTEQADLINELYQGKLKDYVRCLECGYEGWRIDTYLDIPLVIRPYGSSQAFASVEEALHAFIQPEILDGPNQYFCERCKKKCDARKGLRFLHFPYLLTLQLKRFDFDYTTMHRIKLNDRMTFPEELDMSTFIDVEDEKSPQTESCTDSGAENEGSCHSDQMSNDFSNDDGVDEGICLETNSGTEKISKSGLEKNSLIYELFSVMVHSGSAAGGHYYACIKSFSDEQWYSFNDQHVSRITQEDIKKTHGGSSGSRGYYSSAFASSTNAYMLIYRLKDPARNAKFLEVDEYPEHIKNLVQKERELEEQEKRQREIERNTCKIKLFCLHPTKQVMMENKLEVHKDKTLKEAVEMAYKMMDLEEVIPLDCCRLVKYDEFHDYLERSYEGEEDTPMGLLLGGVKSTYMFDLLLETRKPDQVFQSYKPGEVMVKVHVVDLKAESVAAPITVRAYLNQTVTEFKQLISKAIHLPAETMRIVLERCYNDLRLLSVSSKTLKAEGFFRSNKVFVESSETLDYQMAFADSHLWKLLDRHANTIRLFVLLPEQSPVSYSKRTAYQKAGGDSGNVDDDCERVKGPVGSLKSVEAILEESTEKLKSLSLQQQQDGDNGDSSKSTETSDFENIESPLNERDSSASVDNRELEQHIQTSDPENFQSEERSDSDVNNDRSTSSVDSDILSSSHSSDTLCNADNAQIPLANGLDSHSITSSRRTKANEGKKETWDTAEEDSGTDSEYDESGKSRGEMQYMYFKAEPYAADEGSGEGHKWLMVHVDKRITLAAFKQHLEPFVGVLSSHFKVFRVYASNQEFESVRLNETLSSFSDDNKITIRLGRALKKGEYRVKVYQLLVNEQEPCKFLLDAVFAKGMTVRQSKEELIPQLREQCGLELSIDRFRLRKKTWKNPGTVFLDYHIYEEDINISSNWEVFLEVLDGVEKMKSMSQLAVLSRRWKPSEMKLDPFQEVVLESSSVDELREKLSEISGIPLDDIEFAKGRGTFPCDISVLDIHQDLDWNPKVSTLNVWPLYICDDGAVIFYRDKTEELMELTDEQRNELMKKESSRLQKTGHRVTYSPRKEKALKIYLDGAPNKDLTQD
Summary of the method: as §1

USP48 = molecular target: T3, USP48 (UniProt Q86UV5)
T3 sequence (whole entry): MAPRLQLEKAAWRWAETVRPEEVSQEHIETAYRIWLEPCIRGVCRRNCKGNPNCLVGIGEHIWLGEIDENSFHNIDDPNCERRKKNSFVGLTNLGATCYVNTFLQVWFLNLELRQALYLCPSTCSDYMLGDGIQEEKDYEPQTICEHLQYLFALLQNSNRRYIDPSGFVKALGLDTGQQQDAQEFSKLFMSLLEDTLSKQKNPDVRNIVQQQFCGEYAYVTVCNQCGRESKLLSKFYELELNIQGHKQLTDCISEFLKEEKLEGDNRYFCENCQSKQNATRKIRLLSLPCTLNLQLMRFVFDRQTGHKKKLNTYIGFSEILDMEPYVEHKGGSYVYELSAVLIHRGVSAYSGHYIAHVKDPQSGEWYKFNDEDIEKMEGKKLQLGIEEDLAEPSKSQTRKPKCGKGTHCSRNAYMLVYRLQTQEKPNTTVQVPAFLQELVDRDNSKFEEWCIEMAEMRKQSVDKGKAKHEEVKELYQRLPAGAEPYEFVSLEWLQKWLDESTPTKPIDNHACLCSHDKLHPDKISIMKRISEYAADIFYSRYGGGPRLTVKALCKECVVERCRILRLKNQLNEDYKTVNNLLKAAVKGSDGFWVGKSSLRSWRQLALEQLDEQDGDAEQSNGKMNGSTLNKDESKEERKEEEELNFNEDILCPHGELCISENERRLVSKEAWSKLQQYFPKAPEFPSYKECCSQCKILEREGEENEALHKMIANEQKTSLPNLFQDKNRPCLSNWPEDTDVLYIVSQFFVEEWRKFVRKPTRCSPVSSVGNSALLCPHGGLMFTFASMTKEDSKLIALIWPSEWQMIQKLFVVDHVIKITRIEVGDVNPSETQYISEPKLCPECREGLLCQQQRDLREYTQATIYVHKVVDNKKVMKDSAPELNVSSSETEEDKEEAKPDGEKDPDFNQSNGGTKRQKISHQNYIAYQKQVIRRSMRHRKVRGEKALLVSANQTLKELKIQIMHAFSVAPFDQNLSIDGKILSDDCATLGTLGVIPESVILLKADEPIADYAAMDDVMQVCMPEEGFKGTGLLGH
Summary of the method: as §1

USP5 = molecular target: T4, USP5 (UniProt P45974)
T4 sequence (whole entry): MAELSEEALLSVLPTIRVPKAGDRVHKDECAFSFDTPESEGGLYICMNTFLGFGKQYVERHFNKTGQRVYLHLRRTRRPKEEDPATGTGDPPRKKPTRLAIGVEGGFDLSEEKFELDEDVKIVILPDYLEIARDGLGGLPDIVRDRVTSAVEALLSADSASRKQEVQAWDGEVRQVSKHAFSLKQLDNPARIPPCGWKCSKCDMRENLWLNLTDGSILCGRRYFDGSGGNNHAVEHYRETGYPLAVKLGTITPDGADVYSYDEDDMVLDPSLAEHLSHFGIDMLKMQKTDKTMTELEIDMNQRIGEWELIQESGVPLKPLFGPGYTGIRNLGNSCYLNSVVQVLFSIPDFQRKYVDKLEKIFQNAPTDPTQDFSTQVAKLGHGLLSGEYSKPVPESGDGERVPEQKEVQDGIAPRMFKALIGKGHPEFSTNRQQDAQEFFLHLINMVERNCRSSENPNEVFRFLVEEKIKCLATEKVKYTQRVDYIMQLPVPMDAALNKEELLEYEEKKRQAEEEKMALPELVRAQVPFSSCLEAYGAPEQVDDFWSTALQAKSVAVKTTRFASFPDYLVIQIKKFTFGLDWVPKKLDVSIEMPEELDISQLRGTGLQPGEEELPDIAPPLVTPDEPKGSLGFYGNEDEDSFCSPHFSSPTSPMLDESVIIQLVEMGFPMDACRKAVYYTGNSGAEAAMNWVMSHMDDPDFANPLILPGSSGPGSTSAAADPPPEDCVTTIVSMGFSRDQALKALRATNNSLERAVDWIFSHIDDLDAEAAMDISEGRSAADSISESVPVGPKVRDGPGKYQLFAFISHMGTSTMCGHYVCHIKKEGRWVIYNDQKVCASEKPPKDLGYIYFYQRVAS
Summary of the method: as §1

USP54 = USP54 (UniProt Q70EL1)
Summary of the method: as §1

USP7 = USP7 (UniProt Q93009)
Summary of the method: as §1

USP8 = molecular target: T5, USP8 (UniProt P40818)
T5 sequence (whole entry): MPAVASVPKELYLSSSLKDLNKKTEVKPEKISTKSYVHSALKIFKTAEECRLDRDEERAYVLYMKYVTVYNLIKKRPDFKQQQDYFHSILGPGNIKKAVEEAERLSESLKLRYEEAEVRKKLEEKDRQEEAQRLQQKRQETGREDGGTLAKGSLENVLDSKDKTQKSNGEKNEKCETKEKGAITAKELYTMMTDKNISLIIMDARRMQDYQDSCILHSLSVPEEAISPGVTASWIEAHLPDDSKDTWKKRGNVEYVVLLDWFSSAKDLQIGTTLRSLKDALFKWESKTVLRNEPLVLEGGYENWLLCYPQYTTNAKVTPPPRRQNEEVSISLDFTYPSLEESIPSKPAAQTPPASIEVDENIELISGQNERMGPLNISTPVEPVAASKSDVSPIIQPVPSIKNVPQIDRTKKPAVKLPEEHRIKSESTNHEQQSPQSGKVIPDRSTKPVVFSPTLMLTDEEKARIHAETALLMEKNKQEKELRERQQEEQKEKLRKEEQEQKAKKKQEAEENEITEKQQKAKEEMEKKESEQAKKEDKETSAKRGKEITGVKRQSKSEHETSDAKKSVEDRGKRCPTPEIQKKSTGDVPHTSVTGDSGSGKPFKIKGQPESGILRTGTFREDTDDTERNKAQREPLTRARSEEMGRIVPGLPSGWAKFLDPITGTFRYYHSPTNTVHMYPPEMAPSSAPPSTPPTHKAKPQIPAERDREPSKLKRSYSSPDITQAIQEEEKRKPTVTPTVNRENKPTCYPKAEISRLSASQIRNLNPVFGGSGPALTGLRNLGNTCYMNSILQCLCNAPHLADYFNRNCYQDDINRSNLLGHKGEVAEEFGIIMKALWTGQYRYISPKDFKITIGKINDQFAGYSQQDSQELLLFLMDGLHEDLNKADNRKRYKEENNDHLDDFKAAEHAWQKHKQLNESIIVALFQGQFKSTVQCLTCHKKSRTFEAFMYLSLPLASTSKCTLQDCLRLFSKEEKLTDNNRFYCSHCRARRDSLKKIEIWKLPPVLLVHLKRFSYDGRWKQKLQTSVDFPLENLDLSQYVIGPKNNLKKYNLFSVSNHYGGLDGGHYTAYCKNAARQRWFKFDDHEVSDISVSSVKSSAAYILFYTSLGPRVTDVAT
Summary of the method: as §1

USP9X = USP9X (UniProt Q93008)
Summary of the method: as §1

UniProt O00487 = molecular target: UniProt O00487
Summary of the method: as §1

Measured: log2 ratio of Biotin-Ahx-Ub-VS probe labelling

Chain of UniProt O00487 (O00487 whole entry): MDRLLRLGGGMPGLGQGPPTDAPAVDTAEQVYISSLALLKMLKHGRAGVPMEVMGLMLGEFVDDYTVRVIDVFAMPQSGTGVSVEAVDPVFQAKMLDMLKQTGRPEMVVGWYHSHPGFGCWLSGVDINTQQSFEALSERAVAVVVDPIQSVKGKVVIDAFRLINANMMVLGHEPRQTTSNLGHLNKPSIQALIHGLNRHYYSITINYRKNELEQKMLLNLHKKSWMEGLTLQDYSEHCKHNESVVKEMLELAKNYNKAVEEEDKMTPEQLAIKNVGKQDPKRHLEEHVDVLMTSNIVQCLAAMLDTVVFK
Chain of USP7 (Q93009 whole entry, looked up): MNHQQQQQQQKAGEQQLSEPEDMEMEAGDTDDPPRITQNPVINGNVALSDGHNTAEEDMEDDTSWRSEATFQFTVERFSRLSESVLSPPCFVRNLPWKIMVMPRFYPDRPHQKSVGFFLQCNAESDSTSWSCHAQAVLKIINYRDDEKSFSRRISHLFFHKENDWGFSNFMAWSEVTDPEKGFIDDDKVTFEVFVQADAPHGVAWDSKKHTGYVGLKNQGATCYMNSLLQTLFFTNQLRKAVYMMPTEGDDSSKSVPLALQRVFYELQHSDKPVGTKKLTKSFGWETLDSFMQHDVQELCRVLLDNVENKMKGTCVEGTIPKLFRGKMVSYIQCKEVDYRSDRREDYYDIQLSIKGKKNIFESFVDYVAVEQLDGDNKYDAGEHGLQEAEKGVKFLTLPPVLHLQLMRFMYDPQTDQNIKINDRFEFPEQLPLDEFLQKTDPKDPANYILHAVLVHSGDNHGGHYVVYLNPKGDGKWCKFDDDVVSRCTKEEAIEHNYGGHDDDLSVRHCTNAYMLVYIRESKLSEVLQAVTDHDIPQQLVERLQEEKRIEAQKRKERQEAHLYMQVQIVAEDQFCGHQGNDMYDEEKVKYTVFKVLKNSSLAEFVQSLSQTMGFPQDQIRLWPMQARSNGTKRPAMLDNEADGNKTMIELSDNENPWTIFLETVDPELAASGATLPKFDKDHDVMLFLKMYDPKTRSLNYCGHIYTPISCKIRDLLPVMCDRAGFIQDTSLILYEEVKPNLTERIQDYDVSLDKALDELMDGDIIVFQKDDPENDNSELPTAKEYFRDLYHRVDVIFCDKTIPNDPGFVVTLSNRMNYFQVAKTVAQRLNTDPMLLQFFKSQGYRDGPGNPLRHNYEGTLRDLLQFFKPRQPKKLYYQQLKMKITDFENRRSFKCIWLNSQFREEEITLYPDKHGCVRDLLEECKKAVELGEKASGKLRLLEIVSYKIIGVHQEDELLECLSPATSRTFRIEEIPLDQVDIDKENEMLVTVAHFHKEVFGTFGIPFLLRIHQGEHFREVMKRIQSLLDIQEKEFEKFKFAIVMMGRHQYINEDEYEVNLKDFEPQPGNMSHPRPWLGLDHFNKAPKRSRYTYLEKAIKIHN
Chain of USP46 (P62068 whole entry): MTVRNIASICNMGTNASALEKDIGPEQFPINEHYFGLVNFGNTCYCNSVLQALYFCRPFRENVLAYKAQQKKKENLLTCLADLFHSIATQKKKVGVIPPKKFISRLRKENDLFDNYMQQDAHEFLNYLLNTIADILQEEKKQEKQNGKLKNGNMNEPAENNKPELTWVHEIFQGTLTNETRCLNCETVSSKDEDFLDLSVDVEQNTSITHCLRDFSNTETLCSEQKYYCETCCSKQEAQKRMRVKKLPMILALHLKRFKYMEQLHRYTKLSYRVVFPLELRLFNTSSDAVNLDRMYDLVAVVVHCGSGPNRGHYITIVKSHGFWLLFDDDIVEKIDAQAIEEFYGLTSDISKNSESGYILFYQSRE
Chain of USP9X (Q93008 whole entry): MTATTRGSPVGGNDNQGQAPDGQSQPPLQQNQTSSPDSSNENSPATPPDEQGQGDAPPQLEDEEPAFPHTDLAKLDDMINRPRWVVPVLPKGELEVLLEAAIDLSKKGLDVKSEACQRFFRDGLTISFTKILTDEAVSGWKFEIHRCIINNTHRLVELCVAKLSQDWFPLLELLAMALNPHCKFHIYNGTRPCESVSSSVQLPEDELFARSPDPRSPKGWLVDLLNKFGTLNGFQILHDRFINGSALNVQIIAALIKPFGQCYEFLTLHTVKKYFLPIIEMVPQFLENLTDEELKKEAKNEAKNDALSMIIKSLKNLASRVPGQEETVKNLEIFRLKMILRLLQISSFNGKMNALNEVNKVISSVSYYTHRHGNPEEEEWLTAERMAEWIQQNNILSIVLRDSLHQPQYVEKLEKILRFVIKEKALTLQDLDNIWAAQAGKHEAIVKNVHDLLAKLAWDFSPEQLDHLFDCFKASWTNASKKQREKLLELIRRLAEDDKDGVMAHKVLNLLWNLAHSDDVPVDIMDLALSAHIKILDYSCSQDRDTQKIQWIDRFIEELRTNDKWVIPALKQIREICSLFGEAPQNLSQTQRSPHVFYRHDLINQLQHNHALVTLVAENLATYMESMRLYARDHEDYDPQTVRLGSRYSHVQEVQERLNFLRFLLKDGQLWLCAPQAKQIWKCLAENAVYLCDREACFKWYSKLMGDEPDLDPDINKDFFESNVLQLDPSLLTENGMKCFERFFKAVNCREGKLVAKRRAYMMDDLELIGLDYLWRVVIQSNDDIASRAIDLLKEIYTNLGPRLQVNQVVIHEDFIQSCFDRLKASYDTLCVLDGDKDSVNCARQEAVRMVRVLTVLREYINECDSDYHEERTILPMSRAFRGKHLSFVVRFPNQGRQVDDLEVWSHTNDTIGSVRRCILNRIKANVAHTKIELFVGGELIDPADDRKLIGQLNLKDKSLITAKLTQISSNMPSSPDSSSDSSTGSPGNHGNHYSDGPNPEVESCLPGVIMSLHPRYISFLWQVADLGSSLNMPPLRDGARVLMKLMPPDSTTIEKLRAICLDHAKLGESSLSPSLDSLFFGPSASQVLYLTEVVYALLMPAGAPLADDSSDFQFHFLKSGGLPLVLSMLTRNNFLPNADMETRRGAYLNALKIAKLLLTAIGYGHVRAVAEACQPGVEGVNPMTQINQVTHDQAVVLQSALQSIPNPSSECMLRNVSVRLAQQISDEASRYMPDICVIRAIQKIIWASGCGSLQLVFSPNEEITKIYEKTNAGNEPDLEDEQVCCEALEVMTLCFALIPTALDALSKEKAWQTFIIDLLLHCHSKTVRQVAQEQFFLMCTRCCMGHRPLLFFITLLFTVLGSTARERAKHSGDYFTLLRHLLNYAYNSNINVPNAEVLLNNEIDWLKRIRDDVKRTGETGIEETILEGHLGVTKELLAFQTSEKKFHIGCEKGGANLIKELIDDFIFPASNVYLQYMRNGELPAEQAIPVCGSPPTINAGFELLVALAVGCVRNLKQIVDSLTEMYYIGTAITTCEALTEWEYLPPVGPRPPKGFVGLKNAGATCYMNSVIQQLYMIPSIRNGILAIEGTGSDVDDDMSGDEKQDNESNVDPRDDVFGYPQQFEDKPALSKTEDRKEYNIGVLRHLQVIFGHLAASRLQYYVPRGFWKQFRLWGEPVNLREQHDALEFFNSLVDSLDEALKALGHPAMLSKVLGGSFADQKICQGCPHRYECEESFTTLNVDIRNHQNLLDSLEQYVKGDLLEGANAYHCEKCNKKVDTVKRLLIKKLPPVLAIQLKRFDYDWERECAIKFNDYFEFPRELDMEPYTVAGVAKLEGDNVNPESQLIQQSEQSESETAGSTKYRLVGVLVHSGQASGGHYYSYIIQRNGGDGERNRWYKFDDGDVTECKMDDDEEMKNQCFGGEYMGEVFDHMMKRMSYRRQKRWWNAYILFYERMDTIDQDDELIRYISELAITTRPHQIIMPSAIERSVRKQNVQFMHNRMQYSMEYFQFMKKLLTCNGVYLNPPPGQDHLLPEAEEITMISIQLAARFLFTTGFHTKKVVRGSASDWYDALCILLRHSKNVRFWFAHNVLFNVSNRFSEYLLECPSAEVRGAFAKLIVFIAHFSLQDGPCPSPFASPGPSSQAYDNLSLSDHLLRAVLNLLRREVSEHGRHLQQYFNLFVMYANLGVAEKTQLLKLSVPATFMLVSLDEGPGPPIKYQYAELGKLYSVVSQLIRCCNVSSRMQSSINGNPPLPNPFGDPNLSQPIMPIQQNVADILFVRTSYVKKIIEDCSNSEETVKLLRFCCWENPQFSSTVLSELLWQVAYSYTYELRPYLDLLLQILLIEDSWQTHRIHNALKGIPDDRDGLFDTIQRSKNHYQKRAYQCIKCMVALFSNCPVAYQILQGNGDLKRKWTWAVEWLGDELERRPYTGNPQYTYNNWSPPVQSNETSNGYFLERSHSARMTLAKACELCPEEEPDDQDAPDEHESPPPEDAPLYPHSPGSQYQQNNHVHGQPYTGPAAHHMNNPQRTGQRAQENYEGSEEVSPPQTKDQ

O=C(CCl)Nc1cc(Cl)ccc1-n1cncn1
active: USP7 -1.33 | USP9X -1.04
inactive: USP42 0.477 | USP46 -0.691 | USP47 -0.4 | USP48 -0.638 | USP5 -0.61 | USP54 0.943 | USP8 -0.73 | UniProt O00487 -0.13
